Legend:
Assay in all cases: protein-binding microarray (PBM); PBM: ~300 nM protein, 6 mM HEPES pH 7.8, 80 mM KCl, 0.5 mM EDTA, 0.5 mM EGTA, 6% glycerol, 35 ng/ul poly-dIdC, 1% milk, 1 h, room temperature; Ap Aiptasia and Nv Nematostella (sea anemones) / Co Capsaspora / Aq Amphimedon (sponge) / Dm Drosophila / Hu human; RHD is the Rel homology domain; high values mean tight binding
Settings in all cases: dsDNA, one strand shown
GST-Ap-NF-kB RHD = molecular target: T1, GST-Ap-NF-kB RHD (Exaiptasia pallida (Aiptasia), UniProt A0A913YAJ5 2-422)
T1 sequence: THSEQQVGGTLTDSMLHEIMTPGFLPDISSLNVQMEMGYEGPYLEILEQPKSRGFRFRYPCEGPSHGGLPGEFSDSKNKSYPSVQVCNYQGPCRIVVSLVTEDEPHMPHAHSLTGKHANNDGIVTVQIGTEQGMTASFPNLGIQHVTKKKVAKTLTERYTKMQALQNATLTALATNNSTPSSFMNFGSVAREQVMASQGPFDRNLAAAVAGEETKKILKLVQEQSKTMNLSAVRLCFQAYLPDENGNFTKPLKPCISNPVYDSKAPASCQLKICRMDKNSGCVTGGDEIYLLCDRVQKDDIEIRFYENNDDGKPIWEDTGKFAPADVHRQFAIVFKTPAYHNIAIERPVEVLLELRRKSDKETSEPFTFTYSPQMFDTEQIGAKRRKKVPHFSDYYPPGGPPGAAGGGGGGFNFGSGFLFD

[1] = molecular target: T2, GST-Nv-NF-kB (Cys allele) (Nematostella vectensis, UniProt E5G601 2-411)
T2 sequence: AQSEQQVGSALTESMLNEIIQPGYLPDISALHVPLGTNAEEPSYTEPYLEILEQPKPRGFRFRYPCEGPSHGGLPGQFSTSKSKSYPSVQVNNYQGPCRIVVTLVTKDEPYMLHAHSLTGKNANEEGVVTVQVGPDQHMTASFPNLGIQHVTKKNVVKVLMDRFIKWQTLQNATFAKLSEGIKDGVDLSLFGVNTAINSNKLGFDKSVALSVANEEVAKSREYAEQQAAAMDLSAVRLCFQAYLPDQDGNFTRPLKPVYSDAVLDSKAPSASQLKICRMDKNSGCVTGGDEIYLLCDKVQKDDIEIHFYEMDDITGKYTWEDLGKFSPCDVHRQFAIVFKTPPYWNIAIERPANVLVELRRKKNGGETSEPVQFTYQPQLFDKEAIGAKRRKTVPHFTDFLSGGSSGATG

GST-Co-NF-kB = molecular target: T3, GST-Co-NF-kB (Capsaspora owczarzaki, UniProt F1ARL5 200-546)
T3 sequence: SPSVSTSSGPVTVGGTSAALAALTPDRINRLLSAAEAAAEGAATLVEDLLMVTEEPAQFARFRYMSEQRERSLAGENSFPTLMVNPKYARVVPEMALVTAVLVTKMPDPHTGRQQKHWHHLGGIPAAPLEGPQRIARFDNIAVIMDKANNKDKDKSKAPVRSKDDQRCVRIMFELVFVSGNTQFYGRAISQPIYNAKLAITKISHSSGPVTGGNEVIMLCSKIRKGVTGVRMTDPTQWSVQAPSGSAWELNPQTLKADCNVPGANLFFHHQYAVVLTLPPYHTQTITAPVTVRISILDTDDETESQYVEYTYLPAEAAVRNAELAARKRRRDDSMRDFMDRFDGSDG

GST-Dm-Relish = molecular target: T4, GST-Dm-Relish (Drosophila melanogaster, UniProt Q94527 99-473)
T4 sequence: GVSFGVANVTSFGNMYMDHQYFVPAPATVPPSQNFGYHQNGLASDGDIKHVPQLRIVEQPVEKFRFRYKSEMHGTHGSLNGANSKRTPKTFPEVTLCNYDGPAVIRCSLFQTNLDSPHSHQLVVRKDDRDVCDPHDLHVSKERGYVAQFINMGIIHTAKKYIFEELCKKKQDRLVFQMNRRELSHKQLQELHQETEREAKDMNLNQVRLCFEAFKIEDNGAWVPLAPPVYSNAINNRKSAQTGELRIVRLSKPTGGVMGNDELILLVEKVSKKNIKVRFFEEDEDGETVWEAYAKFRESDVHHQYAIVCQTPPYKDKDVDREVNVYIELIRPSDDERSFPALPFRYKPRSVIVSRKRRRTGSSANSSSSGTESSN

GST-Aq-NF-kB = molecular target: T5, GST-Aq-NF-kB (Amphimedon queenslandica, UniProt A9Y5G7 2-389)
T5 sequence: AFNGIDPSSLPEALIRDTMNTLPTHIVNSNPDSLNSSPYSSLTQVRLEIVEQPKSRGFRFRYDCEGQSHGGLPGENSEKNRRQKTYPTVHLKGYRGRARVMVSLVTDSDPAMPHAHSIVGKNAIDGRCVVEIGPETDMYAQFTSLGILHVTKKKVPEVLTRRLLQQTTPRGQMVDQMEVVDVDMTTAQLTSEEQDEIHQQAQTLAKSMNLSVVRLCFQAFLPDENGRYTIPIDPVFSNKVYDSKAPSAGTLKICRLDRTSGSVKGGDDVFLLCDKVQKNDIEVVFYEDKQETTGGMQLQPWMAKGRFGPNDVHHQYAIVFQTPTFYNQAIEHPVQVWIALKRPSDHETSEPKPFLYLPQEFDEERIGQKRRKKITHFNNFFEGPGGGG

| Sequence | binding signal (GST-Ap-NF-kB RHD) | binding signal [1] | binding signal (GST-Co-NF-kB) | binding signal (GST-Dm-Relish) | binding signal (GST-Aq-NF-kB) |
| --- | --- | --- | --- | --- | --- |
| CCGATTAACATCACAAACGGGGCTGATGTTAATCGGGTCTTGATTCGCTTGACGCTGCTG | 1.5 z-score | 2.75 z-score | 1.3 z-score | 1.33 z-score | 3.49 z-score |
| CCGATTAACATCAAATTCCCAGATGATGTTAATCGGGTCTTGATTCGCTTGACGCTGCTG | 2.43 z-score | 3.57 z-score | 3.87 z-score | 3.52 z-score | 2.42 z-score |
| CCGATTAACATCAGGGGTCCCCATGATGTTAATCGGGTCTTGATTCGCTTGACGCTGCTG | 4.7 z-score | 2.57 z-score | 1.99 z-score | 7.31 z-score | 3.6 z-score |
| CCGATTAACATCAGGGGAAGGTATGATGTTAATCGGGTCTTGATTCGCTTGACGCTGCTG | 3.33 z-score | 4.71 z-score | 5.15 z-score | 2.58 z-score | 3.96 z-score |
| CCGATTAACATCAGGGGGTAGGATGATGTTAATCGGGTCTTGATTCGCTTGACGCTGCTG | 4.15 z-score | 2.75 z-score | 3.64 z-score | 1.35 z-score | 2.89 z-score |
| CCGATTAACATCAGGGGAGAATATGATGTTAATCGGGTCTTGATTCGCTTGACGCTGCTG | 4.99 z-score | 5.42 z-score | 7.41 z-score | 1.73 z-score | 3.83 z-score |
| CCGATTAACATCAAAAATCCCATTGATGTTAATCGGGTCTTGATTCGCTTGACGCTGCTG | 3.2 z-score | 3.67 z-score | 1.08 z-score | 7.97 z-score | 3.96 z-score |
| CCGATTAACATCAGGGGTTACACTGATGTTAATCGGGTCTTGATTCGCTTGACGCTGCTG | 2.67 z-score | 1.04 z-score | 2.66 z-score | 2 z-score | 2.36 z-score |
| CCGATTAACATCATGGGTGGGAATGATGTTAATCGGGTCTTGATTCGCTTGACGCTGCTG | 1.4 z-score | 1.79 z-score | 2.62 z-score | 1.66 z-score | 2.5 z-score |
| CCGATTAACATCACAGCCCCCCCTGATGTTAATCGGGTCTTGATTCGCTTGACGCTGCTG | 4.64 z-score | 3.58 z-score | 3.34 z-score | 4.81 z-score | 3.82 z-score |
| CCGATTAACATCAGGCGTCCCCCTGATGTTAATCGGGTCTTGATTCGCTTGACGCTGCTG | 5.61 z-score | 5.07 z-score | 4.12 z-score | 3.92 z-score | 4.77 z-score |
| CCGATTAACATCAGGGGCACCCCTGATGTTAATCGGGTCTTGATTCGCTTGACGCTGCTG | 5.17 z-score | 3.94 z-score | 2.5 z-score | 7.23 z-score | 7.19 z-score |
| CCGATTAACATCAGGGATTCCCATGATGTTAATCGGGTCTTGATTCGCTTGACGCTGCTG | 4.88 z-score | 4.61 z-score | 2.91 z-score | 10 z-score | 6.04 z-score |
| CCGATTAACATCAGGACACCCCCTGATGTTAATCGGGTCTTGATTCGCTTGACGCTGCTG | 6.35 z-score | 5.22 z-score | 2.5 z-score | 6.86 z-score | 7.67 z-score |
| CCGATTAACATCAGGCTTTTCCCTGATGTTAATCGGGTCTTGATTCGCTTGACGCTGCTG | 2.62 z-score | 4.54 z-score | 2.51 z-score | 2.3 z-score | 6.49 z-score |
| CCGATTAACATCAGGGGATGACCTGATGTTAATCGGGTCTTGATTCGCTTGACGCTGCTG | 3.72 z-score | 4.14 z-score | 1.93 z-score | 6.67 z-score | 6.55 z-score |
| CCGATTAACATCAAAAGAATCCCTGATGTTAATCGGGTCTTGATTCGCTTGACGCTGCTG | 3.44 z-score | 3.59 z-score | 1.15 z-score | 5.35 z-score | 4.69 z-score |
| CCGATTAACATCAGGGAAAACACTGATGTTAATCGGGTCTTGATTCGCTTGACGCTGCTG | 3.49 z-score | 4.89 z-score | 4.18 z-score | 5.1 z-score | 6.06 z-score |
| CCGATTAACATCAGAACTTTCCCTGATGTTAATCGGGTCTTGATTCGCTTGACGCTGCTG | 4.2 z-score | 6.87 z-score | 3.78 z-score | 2.67 z-score | 7.19 z-score |
| CCGATTAACATCACGCAATTCCCTGATGTTAATCGGGTCTTGATTCGCTTGACGCTGCTG | 2.72 z-score | 4.1 z-score | 2.33 z-score | 1.52 z-score | 3.43 z-score |
| CCGATTAACATCAAACCCCCCCATGATGTTAATCGGGTCTTGATTCGCTTGACGCTGCTG | 6.35 z-score | 4.78 z-score | 5.7 z-score | 6.81 z-score | 5.02 z-score |
| CCGATTAACATCAGGGGTTTACCTGATGTTAATCGGGTCTTGATTCGCTTGACGCTGCTG | 5.65 z-score | 5.44 z-score | 1.56 z-score | 9.7 z-score | 6.9 z-score |
| CCGATTAACATCAATCCCCCCCGTGATGTTAATCGGGTCTTGATTCGCTTGACGCTGCTG | 6.49 z-score | 4.68 z-score | 7.66 z-score | 6.77 z-score | 5.33 z-score |
| CCGATTAACATCAGAAATCCCACTGATGTTAATCGGGTCTTGATTCGCTTGACGCTGCTG | 2.54 z-score | 2.54 z-score | 1.65 z-score | 5.45 z-score | 2.41 z-score |
| CCGATTAACATCACTTGGGAAACTGATGTTAATCGGGTCTTGATTCGCTTGACGCTGCTG | 1.38 z-score | 2.05 z-score | 2.44 z-score | 1.01 z-score | 1.18 z-score |
| CCGATTAACATCAGGCCACCCCCTGATGTTAATCGGGTCTTGATTCGCTTGACGCTGCTG | 3.91 z-score | 2.49 z-score | 2.66 z-score | 5.42 z-score | 5.7 z-score |
| CCGATTAACATCATCCGGGAAAATGATGTTAATCGGGTCTTGATTCGCTTGACGCTGCTG | 2.01 z-score | 3.79 z-score | 4.53 z-score | 1.58 z-score | 2.54 z-score |

From paper PMC5700166
